Values joined by “and” are separate entries in the source; they are usually repeats but may differ in a detail not shown here. Equal values may be shown once. Inconclusive results are not listed. Entries that show only a call come without a potency. Some compounds were tested as several samples or in several runs, with calls that do not always agree. Active and inactive are the calls of the source. Unless noted, the call rests on the fitted dose curve; in most records, active means well fitted curve in the direction sought with a large enough effect in the repeat runs; inconclusive means weak or mixed curves; inactive means no such curve, though single readings can be large; an effect the other way counts as inactive or inconclusive.
Key:
[1] = qHTS assay to identify small molecule antagonists of the estrogen receptor alpha (ER-alpha) signaling pathway using the BG1 cell line in the presence of 0.1 nM 17-beta-estradiol - cell viability counter screen (AID 1259241); further: nearly all actives have a fitted effect of over 40% in size; further: potency means the concentration at half of the fitted maximal effect
Procedure, shortened: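 Measures cytotoxicity alongside the ER-alpha antagonist readout: VM7Luc4E2 cells, charcoal-stripped serum, 0.1 nM 17beta-estradiol final, 22 hr compound incubation at 37C, CellTiter-Fluor fluorescence.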

[2] = qHTS assay to identify small molecule antagonists of the androgen receptor (AR) signaling pathway using the MDA cell line in the presence of 0.5 nM R1881 - cell viability counter screen (AID 1259242); further: nearly all actives have a fitted effect of over 45% in size; further: potency means the concentration at half of the fitted maximal effect
Procedure, shortened: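 Live-cell protease fluorescence, CellTiter-Fluor, 30 min at 37C. Cells: MDA-kb2, 3,000/well, preincubated 5 hr. Compounds plus 0.5 nM R1881 final, 16 hr, 37C, 0% CO2.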

[3] = qHTS assay to identify small molecule HDAC inhibitors (AID 1259364); further: potency means the concentration at half of the fitted maximal effect;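 further: wild-type HCT-116 cells with endogenous class I/II HDAC activity; nearly all actives have a fitted effect of over 45% in size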
Procedure, shortened: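 HCT-116 (wild type), 1,500 cells/well, overnight; compound 2 hr 37C 5% CO2; HDAC-Glo I/II reagent 30 min RT; luminescence readout.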

[4] = qHTS assay to identify small molecule HDAC inhibitors - cell viability counter screen (AID 1259365); further: series mostly up to about 92 µM; nearly all actives have a fitted effect of over 50% in size
Procedure, shortened: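 Following a 2hr exposure of overnight-plated wild-type HCT-116 cells to DMSO-delivered compounds, CellTiter-Glo was added and luminescence recorded after 30min at room temperature.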

[5] = qHTS assay to identify small molecule agonists of the sonic hedgehog signaling (Shh) pathway - cell viability counter screen (AID 1259366); further: nearly all actives have a fitted effect of over 50% in size; further: potency means the concentration at half of the fitted maximal effect
Procedure, shortened: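 After a 4hr attachment at 37C, NIH/3T3 cells bearing an integrated Gli1-driven luciferase reporter were dosed with compounds. Treatment lasted 24hr, with the final hour including CellTiter-Fluor for a fluorescence viability measurement.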

[6] = qHTS assay to identify small molecule antagonists of the sonic hedgehog signaling (Shh) pathway - cell viability counter screen (AID 1259367); further: nearly all actives have a fitted effect of over 55% in size; further: potency means the concentration at half of the fitted maximal effect
Procedure, shortened: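 Cytotoxicity was assessed in parallel with Shh reporter activity by measuring live-cell protease fluorescence (CellTiter-Fluor) in NIH/3T3 cells stably carrying Gli1-Luc, treated with compound under conditioned medium stimulation for 23 hr plus 1 hr reagent incubation.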

[7] = qHTS assay to identify small molecule agonists of the sonic hedgehog signaling (Shh) pathway (AID 1259368; calls by dose curve; further: nearly all actives have a fitted effect of over 15% in size; further: potency means the concentration at half of the fitted maximal effect)
Procedure, shortened: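 Read-out: firefly luciferase luminescence from a Gli1 response element reporter stably integrated in NIH/3T3-derived 3T3Gli1-Luc cells, measured 30 min at room temperature after reagent addition. Compound exposure lasted 24 hr at 37 C, 5% CO2.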

[8] = qHTS assay to identify small molecule phospholipidosis (PLD) inducers (AID 1259344; active means well fitted curve in the direction sought with a large enough effect; an effect the other way counts as inactive or inconclusive)
Procedure, shortened: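 Cells (HepG2, 900 per well) attach for 4 h, receive LipidTOX Red and compound together, incubate 24 h at 37 C, are fixed 30 min with paraformaldehyde/Hoechst, then imaged at one site per well.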

[9] = target: Estrogen receptor (Homo sapiens) (UniProt P03372); assay: qHTS assay to identify small molecule antagonists of the estrogen receptor alpha (ER-alpha) signaling pathway using the BG1 cell line in the presence of 0.1 nM 17-beta-estradiol (AID 1259244); further: nearly all actives have a fitted effect of over 50% in size
Procedure, shortened: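 Luminescence after ONE-Glo (30 min, room temperature) measured ERE-luciferase activity in VM7Luc4E2 cells treated 22 h with compound and 0.1 nM final 17beta-estradiol as stimulator.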

Chain of Estrogen receptor (Homo sapiens) (P03372 whole entry, looked up): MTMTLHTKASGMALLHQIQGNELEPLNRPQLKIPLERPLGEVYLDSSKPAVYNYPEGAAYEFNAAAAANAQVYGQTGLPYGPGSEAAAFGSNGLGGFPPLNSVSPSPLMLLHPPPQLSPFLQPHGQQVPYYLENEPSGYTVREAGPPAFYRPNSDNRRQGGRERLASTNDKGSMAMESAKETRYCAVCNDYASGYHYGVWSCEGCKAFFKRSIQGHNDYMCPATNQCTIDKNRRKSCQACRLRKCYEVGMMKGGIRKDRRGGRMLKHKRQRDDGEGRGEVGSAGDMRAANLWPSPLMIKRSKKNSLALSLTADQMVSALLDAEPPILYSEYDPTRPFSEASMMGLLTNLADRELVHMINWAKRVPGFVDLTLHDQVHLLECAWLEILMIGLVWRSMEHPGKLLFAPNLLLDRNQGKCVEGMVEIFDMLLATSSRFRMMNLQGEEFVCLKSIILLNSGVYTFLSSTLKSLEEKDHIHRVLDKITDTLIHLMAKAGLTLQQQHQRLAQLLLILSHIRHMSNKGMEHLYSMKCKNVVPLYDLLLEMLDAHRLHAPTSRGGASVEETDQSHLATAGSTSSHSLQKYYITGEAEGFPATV

SMILES | Potency [1] | Potency [2] | Potency [3] | outcome [4] | Potency [5] | Potency [6] | Potency [7] | Potency [8] | Potency [9] | PLD induction [8]
c1ccc(Nc2ccccc2)cc1 | inactive | inactive | inactive | inactive | inactive | inactive | inactive | – | – | –
C/C=C/C(=O)O | inactive | inactive | inactive | inactive | inactive | inactive | inactive | – | – | –
CCCCC(CC)COP(=O)(OCC(CC)CCCC)OCC(CC)CCCC (stereo not drawn) | inactive | inactive | inactive | inactive | inactive | inactive | inactive | – | – | –
CN(C)c1nc(N(C)C)nc(N(C)C)n1 | inactive | inactive | inactive | inactive | inactive | inactive | inactive | inactive | – | –
CCCC(=O)O | inactive | inactive | inactive | inactive | inactive | inactive | inactive | inactive | – | –
COc1cccc2c1C(=O)c1c(O)c3c(c(O)c1C2=O)C[C@@](O)(C(=O)CO)C[C@@H]3O[C@H]1C[C@H](N)[C@H](O)[C@H](C)O1 | 11.9 µM (active) | – | inactive and 11.9 µM (active) | inactive | 967 nM (active) and 9.44 µM (active) | 967 nM (active) and 6.68 µM (active) | inactive | inactive | inactive | –
Cc1cc2nc3c(=O)[nH]c(=O)nc-3n(C[C@H](O)[C@H](O)[C@H](O)CO)c2cc1C | – | – | inactive | inactive | – | – | inactive | inactive | – | –
O=C(c1ccccc1)c1ccccc1O | inactive | inactive | inactive | inactive | inactive | inactive | inactive | – | – | –
COC(=O)c1ccccc1 | inactive | inactive | inactive | inactive | inactive | inactive | inactive | – | – | –
O=C=Nc1ccc(Cc2ccc(N=C=O)cc2)cc1 | inactive | inactive | inactive | inactive | inactive | inactive | inactive | – | – | –
OC[C@H]1O[C@@H]2O[C@H]3[C@H](O)[C@@H](O)[C@@H](O[C@H]4[C@H](O)[C@@H](O)[C@@H](O[C@H]5[C@H](O)[C@@H](O)[C@@H](O[C@H]6[C@H](O)[C@@H](O)[C@@H](O[C@H]7[C@H](O)[C@@H](O)[C@@H](O[C@H]8[C@H](O)[C@@H](O)[C@@H](O[C@H]1[C@H](O)[C@H]2O)O[C@@H]8CO)O[C@@H]7CO)O[C@@H]6CO)O[C@@H]5CO)O[C@@H]4CO)O[C@@H]3CO | inactive | inactive | inactive | inactive | inactive | inactive | inactive | inactive | – | –
Brc1cc(Oc2cc(Br)c(Br)c(Br)c2Br)c(Br)c(Br)c1Br | inactive | inactive | inactive | inactive | inactive | inactive | inactive | – | – | –
CC(=O)c1ccccn1 | inactive | inactive | inactive | inactive | inactive | inactive | inactive | – | – | –
CN(C)C(=N)N=C(N)N | inactive | inactive | inactive | inactive | inactive | inactive | inactive | inactive | – | –
NNc1ccc(C(=O)O)cc1 | inactive | inactive | 2.47 µM (active) and 6.93 µM (active) | inactive | inactive | inactive | 5.5 µM (active) | – | – | –
NC=O | inactive | inactive | inactive | inactive | inactive | inactive | inactive | – | – | –
Cc1ccc(C(=O)c2cc(O)c(O)c([N+](=O)[O-])c2)cc1 | inactive | 54.5 µM (active) | inactive | inactive | inactive | 54.5 µM (active) and inactive | inactive | – | – | 0.47% [at 7.66 µM] (inactive)
Cc1ncc[nH]1 | inactive | inactive | inactive | inactive | inactive | inactive | inactive | inactive | – | –
C[Si](C)(C)O[Si](C)(C)C | inactive | inactive | inactive | inactive | inactive | inactive | inactive | inactive | – | –

Source: PubChem BioAssay (Tox21)
